Five compounds from PubChem BioAssay (NCATS) can be followed below.

Assay [1] has as its system Zika virus NS2B-NS3 protease (linked construct). As to the kind of experiment: Primary screen NINDS Rhodamine qHTS for Zika virus inhibitors (AID 1347160). Also: potency is read from the fitted curve at half-maximal effect; nearly all actives have a fitted effect of over 55% in size. The gist of the method: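 Aprotinin served as in-plate control. Conditions: 25 nM linked NS2B-NS3, pH 8.0 Tris buffer, titrated compounds, 15 min preincubation and 15 min reaction with 1.5 microM Rhod110 substrate at room temperature.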

Assay [2] in a line: HPAF-II Cancer Cell Toxicity qHTS against the NCATS CANVASS Library (AID 1347346). Also: series mostly up to about 38 µM; nearly all actives have a fitted effect of over 55% in size. The gist of the method: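 First, HPAF-II cells are plated (1000 cells/well) and held 4 h at 37 degrees C. Next, compounds are pin-transferred as an 11-point series. After 72 h, CellTiter-Glo is added and luminescence measured.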
(In general: qHTS replaces the single test concentration by a dilution series.)

Assay [3] in a line: OV-SAHO Cancer Cell Toxicity qHTS against the NCATS CANVASS Library (AID 1347348). Also: series mostly up to about 38 µM; nearly all actives have a fitted effect of over 55% in size. The gist of the method: (§1)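 Following a 4 h pre-incubation of 1000 seeded cells, compounds were pinned in an 11-pnt dilution series and left for 72 h; viability then came from CellTiter-Glo.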
Assay [4] is described as follows: U-118MG Cancer Cell Toxicity qHTS against the NCATS CANVASS Library (AID 1347351). The method, boiled down:
as §1

Assay [5] can be described thus: COV-362 Cancer Cell Toxicity qHTS against the NCATS CANVASS Library (AID 1347352). Also: series mostly up to about 38 µM. The gist of the method: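 First, 1000 cells go into each well and rest for 4 hours. Next, an 11-point dilution range is pinned in. Plates then incubate 72 hours before CellTiter-Glo addition and luminescence reading.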
The nature of assay [6]: HEK293 18hr Apoptosis Induction qHTS against the NCATS CANVASS Library (AID 1347357). The gist of the method: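 HEK293 cells (500 per well, DMEM with 10% FBS) were treated with natural products, incubated 18 hours at 37 degrees C, then caspase-3/7 activity was read by Caspase-Glo luminescence after 15 min at room temperature.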
Assay [7] is described as follows: HPAF-II 12hr Apoptosis Induction qHTS against the NCATS CANVASS Library (AID 1347358). The method, boiled down:
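Cells plated at 500 per well are dosed with compound and incubated 12 hours at 37 degrees C. Caspase-Glo 3/7 reagent is added and, after 15 min at room temperature, luminescence proportional to caspase activity is measured.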

Assay [8] can be described thus: HEK293 24hr Apoptosis Induction qHTS against the NCATS CANVASS Library (AID 1347359). The gist of the method:
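Caspase-3/7 activation measured as luminescence from the DEVD-based Caspase-Glo reagent, 15 min at room temperature, following 24-hour compound treatment of HEK293 cells.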

A short description of assay [9]: HPAF-II 18hr Apoptosis Induction qHTS against the NCATS CANVASS Library (AID 1347360). The gist of the method:
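HPAF-II cells (500/well, DMEM + 10% FBS) were exposed to compounds for 18 hours at 37 degrees C. Caspase-3/7 activity was then read by Caspase-Glo 3/7 luminescence after 15 min at room temperature.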

Assay [10] in a line: HEK293 12hr Apoptosis Induction qHTS against the NCATS CANVASS Library (AID 1347361). The gist of the method:
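Read-out: Caspase-Glo 3/7 luminescence (DEVD substrate), 15 min RT. Preceded by 12 h compound exposure of HEK293, 500 cells/well, 11-pt qHTS titration; doxorubicin titration as control.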

In assay [11] the target is Luciferin 4-monooxygenase (Photinus pyralis) (UniProt P08659). Briefly: Firefly luciferase counterscreen qHTS: Assay Interference Panel against the NCATS CANVASS Library (AID 1347363). Also: series mostly up to about 57 µM. The method, boiled down: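 Luminescence inhibition readout: compounds (11-point qHTS) sat 15 min at room temperature with substrate mix (0.013 mM luciferin and ATP), then firefly luciferase was added and signal read 5 min later.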
Luciferin 4-monooxygenase (Photinus pyralis), sequence (P08659 whole entry, looked up): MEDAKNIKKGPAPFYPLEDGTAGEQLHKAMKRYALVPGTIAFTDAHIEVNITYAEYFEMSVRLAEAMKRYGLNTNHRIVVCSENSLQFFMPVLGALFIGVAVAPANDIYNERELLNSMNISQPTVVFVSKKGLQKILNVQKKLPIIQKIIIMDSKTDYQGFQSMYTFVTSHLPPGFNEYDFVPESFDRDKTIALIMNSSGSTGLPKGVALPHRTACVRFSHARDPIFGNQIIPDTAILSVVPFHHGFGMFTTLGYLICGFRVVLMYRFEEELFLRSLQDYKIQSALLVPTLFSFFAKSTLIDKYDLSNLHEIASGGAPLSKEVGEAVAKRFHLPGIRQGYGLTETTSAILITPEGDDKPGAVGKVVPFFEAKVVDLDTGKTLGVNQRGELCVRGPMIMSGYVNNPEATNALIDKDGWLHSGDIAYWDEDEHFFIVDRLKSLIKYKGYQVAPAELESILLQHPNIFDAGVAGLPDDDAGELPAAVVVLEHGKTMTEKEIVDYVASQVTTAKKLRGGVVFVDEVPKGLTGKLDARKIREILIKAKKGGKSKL
(Counterscreens check selectivity or assay interference.)

Assay [12] is described as follows: MCF7 Cancer Cell Toxicity qHTS against the NCATS CANVASS Library (AID 1347369). The gist of the method: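 MCF7, 500 cells/well; cpds 11-pt qHTS; 72 hr, 37C/5% CO2; CellTiterGlo ATP luminescence.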
Assay [13] can be described thus: qHTS for ATAD5 Antagonist screened against the NCATS CANVASS Library (AID 1347370).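 Also: HEK293T cells carrying an ATAD5 luciferase reporter co-treated with 10 µM 5-fluorouridine; series mostly up to about 46 µM; nearly all actives have a fitted effect of over 65% in size.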 The method, boiled down: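 Compounds (11-point) co-dosed with 10 µM 5-FUrd for 16 h at 37 °C onto HEK293T-ATAD5 luciferase reporter cells. Viability measured by CellTiter-Fluor fluorescence, then ATAD5 reporter signal by luminescence.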
Assay [14] can be described thus: J3T Cancer Cell Toxicity qHTS against the NCATS CANVASS Library (AID 1347371). The gist of the method:
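Luminescence from CellTiterGlo, reporting cellular ATP, serves as the viability measure after 72 hr compound treatment of J3T canine glioma cells seeded at 500 cells/well.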

Assay [15] concerns the target Nuclear receptor subfamily 1 group I member 3 (Homo sapiens) (UniProt Q14994). As to the kind of experiment: qHTS for Constitutive Androstane Receptor (CAR) Antagonist screened against the NCATS CANVASS Library (AID 1347372).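 Also: cells stimulated with 50 nM CITCO agonist so inhibition reflects antagonism; series mostly up to about 46 µM.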 The method, boiled down:
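Antagonist mode: compound added alongside 50 nM CITCO to HepG2-hCAR-CYP2B6 reporter cells, 24hr at 37C. Viability by CellTiter-Fluor fluorescence, then CAR-driven luciferase by ONE-Glo luminescence.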

Assay [16] is described as follows: qHTS for Inflammasome Signaling Inhibitors: IL-1-beta AlphaLISA screen against the NCATS CANVASS Library (AID 1347379).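 Also: human THP-1 cells primed with LPS then triggered with ATP.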 The gist of the method:
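Secreted IL-1B from human THP-1 cells quantified by AlphaLISA 16 hr after compound addition (final up to 57.5 uM). A 1 hr compound pretreatment preceded inflammasome activation with 250 ng/mL LPS plus 1.25 mM ATP (final).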

The nature of assay [17]: Inflammasome Signaling qHTS Counterscreen: IL-1-beta AlphaLISA counterscreen against the NCATS CANVASS Library (AID 1347381).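 Also: cell-free check with purified IL-1β in medium and no THP-1 cells; series mostly up to about 57 µM.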 The method, boiled down:
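Purified IL-1-beta (4 pg/well) + compound, 11-pt conc. series; acceptor beads 6 ug/mL + biotin-Ab 0.6 nM final, 1 h RT; SA-donor 24 ug/ml final, 30 min dark RT; read ex 680/em 615.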

Assay [18] can be described thus: Cytotoxicity qHTS for assessment of Hepg2 cells membrane integrity screened against the NCATS CANVASS Library (AID 1347387). The gist of the method: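 Cells were seeded at 2000 per well and left overnight to attach. Compounds were pin-transferred to give 0.59 nM - 46 uM in an 11-point series and incubated 5 hr at 37C. CytoTox-ONE reagent was added and, after 10 min at room temperature, fluorescence (ex 560, em 590 nm) was read.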

A short description of assay [19]: Vero-766 cells viability qHTS against the NCATS CANVASS Library: Counterscreen for Zika virus inhibition assay (AID 1347394). Also: series mostly up to about 46 µM; nearly all actives have a fitted effect of over 60% in size. The gist of the method: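 Uninfected Vero 766 (African green monkey) cells, 1000/well, attached overnight, then exposed 72 h at 37C to compounds (11-point qHTS). Viability read by CellTiter-Glo luminescence; media-only wells served as 100% inhibition.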

Assay [20] in a line: 10-beta competent E. coli microbial cell viability qHTS against the NCATS CANVASS Library (AID 1347376). Also: series mostly up to about 46 µM. The method, boiled down: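 Bacterial suspension diluted to 0.2 OD was dosed with compounds, 11-point series, then held overnight at 37C. BacTiter-Glo reagent was added, and after 20 min at room temperature ATP-dependent luminescence was measured.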

Values without a mark were called inactive. Records with an inconclusive call do not appear. Activity calls are given as the source filed them. Calls follow the shape of the dose curve; as a rule, active = well fitted curve in the direction sought with a large enough effect; inconclusive = small, poorly fitted or top-dose-only effect, or another doubt; inactive = no such curve, though single readings can be large; an effect the other way counts as inactive or inconclusive.

Nuclear receptor subfamily 1 group I member 3 (Homo sapiens), sequence (Q14994 whole entry, looked up): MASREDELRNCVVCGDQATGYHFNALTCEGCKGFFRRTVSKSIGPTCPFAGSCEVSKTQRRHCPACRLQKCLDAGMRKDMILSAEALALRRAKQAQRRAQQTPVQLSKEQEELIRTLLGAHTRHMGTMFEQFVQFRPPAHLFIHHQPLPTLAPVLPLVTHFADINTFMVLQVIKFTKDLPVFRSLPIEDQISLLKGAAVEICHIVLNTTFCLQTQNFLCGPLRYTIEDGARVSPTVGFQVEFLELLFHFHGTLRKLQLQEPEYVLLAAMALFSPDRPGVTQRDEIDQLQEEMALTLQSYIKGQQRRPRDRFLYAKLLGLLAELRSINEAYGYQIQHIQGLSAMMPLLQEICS

Take `O=C1c2c(O)cc(O)cc2O[C@@H](c2ccc(O)cc2)[C@@H]1c1c(O)cc(O)c2c(=O)cc(-c3ccc(O)c(O)c3)oc12`: the Potency in assay [1] was 3.92 µM (active). In addition, the Potency entry in assay [2], in assay [3], in [4], in assay [5], in assay [6] and in [7] was “inactive” in each case. For the same compound, the Potency result in assay [8], in assay [9], in assay [10], in [11], in [12] and in assay [13] was “inactive” each time. The Potency result in assay [14], in assay [15], in [16] and in assay [19] was “inactive” throughout. For the same compound, the call in assay [17] and in [18] was inactive.

As to `O=C1C[C@@H](c2ccc(O)c(-c3c(O)cc(O)c4c3O[C@H](c3ccc(O)cc3)CC4=O)c2)Oc2cc(O)cc(O)c21`, in [1], the Potency is 4.84 µM (active). Also, the Potency entry in assay [2], in assay [3], in assay [4], in assay [5], in assay [6] and in [7] was “inactive” each time. For the same compound, the Potency entry in assay [8], in assay [9], in assay [10], in assay [11], in [12] and in [13] was “inactive” each time. For the same compound, the Potency result in assay [14], in assay [15], in assay [16] and in [19] was “inactive” each time. The call in [20], in assay [17] and in assay [18] was inactive.

On to `C=C[C@]1(C)CC[C@@H]([C@H](C)C(=O)OCC)O1`, for which, in [1], the Potency was 27.2 µM (active). Besides, the Potency result in assay [2], in assay [3], in assay [4], in assay [5], in assay [6] and in [7] was “inactive” in each case. Besides, the Potency result in assay [8], in [9], in assay [10], in assay [12], in assay [13] and in assay [14] was “inactive” each time. Besides, the Potency entry in [16] and in assay [19] was “inactive” in each case. The result in [20], in assay [17] and in assay [18] was inactive.

`CC(=O)[C@@H]1[C@@H](O)C[C@H]2[C@]3(C)CC[C@H]4C(C)(C)CCC[C@]4(CO)[C@H]3C[C@H]3OC(=O)[C@@H]1[C@@]32C`: the Potency in assay [1] was 55.3 µM (active). Besides, the Potency result in [2], in [3], in assay [4], in [5], in [6] and in assay [7] was “inactive” each time. For the same compound, the Potency result in assay [8], in [9], in [10], in assay [11], in assay [12] and in assay [13] was “inactive” throughout. Moreover, the Potency result in assay [14], in assay [15], in assay [16] and in [19] was “inactive” in each case. Also, the outcome in assay [20], in [17] and in assay [18] was inactive.

Turning to `C=C1C[C@@]23C=CC(=O)[C@@](C)(CCC(=O)Nc4c(O)ccc(C(=O)O)c4O)C2C[C@@H]1CC3O` (some centres not stated), the Potency in [1] was 49.3 µM (active). The Potency entry in [2], in assay [3], in assay [4], in [5], in assay [6] and in assay [7] was “inactive” throughout. For the same compound, the Potency result in [8], in assay [9], in assay [10], in assay [11], in assay [12] and in assay [13] was “inactive” in each case. Moreover, the Potency result in [14], in assay [15], in assay [16] and in [19] was “inactive” throughout. Also, the call in [20], in assay [17] and in assay [18] was inactive.
